Bioassay records: PubChem, National Center for Advancing Translational Sciences (NCATS)
AMA1-RON2 inh = AMA1-RON2 (P. falciparum) interaction inhibition; AlphaScreen AMA1-biotinylated RON2 peptide binding; Potency, µM (titrated, usually from 58.2 µM), hits mostly inhibitors; 360,000 compounds, 0.2% hits; AID 720542; further: nearly all actives have a fitted effect of over 45% in size
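AMA1 (3D7) with his tag at 25 nM final met compounds first, then biotinylated RON2 peptide at 25 nM; detection used donor plus acceptor beads, 10 µg/mL apiece, read by AlphaScreen after 30 min at room temperature.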
NS1 inh = blocks influenza NS1 protein function; Potency, µM (top dose mostly 46.1 µM); 270,000 compounds, 0.4% hits; AID 2326; calls by dose curve; further: actives are rising curves; nearly all actives have a fitted effect of over 50% in size
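Growth recovery, yeast-based: influenza A NS1 expressed in S. cerevisiae causes slow growth, and suppressors are detected by OD600. The parent strain without NS1 is used as positive control.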
Sm TGR block = inhibitors of Schistosoma mansoni thioredoxin glutathione reductase; Q962Y6; AID 485364; Potency, µM (highest dose often 114 µM), usual class: inhibitors; 360,000 compounds, 3% hits; purified TGR, DTNB reduction, TNB absorbance 405 nm; further: nearly all actives have a fitted effect of over 60% in size
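First, TGR (20 nM dispensed) and NADPH were mixed with compound. Second, a 15 min room-temperature incubation followed. Third, further NADPH and then DTNB were added to start the reaction. Finally, TNB absorbance was monitored kinetically.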
Pf growth 96h = inhibits malaria parasite growth, 96 h; P. falciparum luciferase reporter growth, 96 h; Potency, µM (top dose mostly 28.7 µM), most hits filed as inhibitors; 320,000 compounds, 6.9% hits
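Luminescence readout: decreased luciferase signal marks inhibited growth of reporter-expressing P. falciparum in infected red cells (2% hematocrit, 0.05% parasitemia final), exposed to compound two generations (96 h, 37 C, 5% CO2).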
Pf growth 48h = P. falciparum growth inhibition at 48 hours (one generation). P. falciparum luciferase growth in erythrocytes, 48 h. Potency, µM (doses to about 28.7 µM), usual class: inhibitors. AID 504832. 310,000 compounds, 5.9% hits
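Luciferase-expressing P. falciparum in infected erythrocytes (2% hematocrit, 0.1% parasitemia final) in RPMI 1640/0.5% Albumax were exposed to compound for 48 hours at 37 C, 5% CO2; growth read as luminescence.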
A number is an active result; ! = not confirmed by another sample. An excerpt weighted towards active compounds, which were near 11% of everything screened. Unless noted, the call rests on the fitted dose curve; in most records, active means well fitted curve in the direction sought with a large enough effect; inconclusive means small, poorly fitted or top-dose-only effect, or another doubt; inactive means no such curve, though single readings can be large; an effect the other way counts as inactive or inconclusive.

CC1CCN(C(=O)c2[nH]cnc2C(=O)Nc2nccs2)CC1 was read as AMA1-RON2 inh inactive, Sm TGR block 28.2µM, Pf growth 96h inactive and Pf growth 48h inactive.
`O=C(CSc1nc(NS(=O)(=O)c2ccccc2)cc(=O)[nH]1)Nc1ccc(F)cc1` gave AMA1-RON2 inh inactive, NS1 inh inactive, Sm TGR block inactive, Pf growth 96h 1.9µM and Pf growth 48h inactive.
For N=c1c(S(=O)(=O)c2ccc(Cl)cc2)cc2c(=O)n3ccccc3nc2n1C1CCCCC1 the results were AMA1-RON2 inh inactive, NS1 inh inactive, Sm TGR block inactive, Pf growth 96h inconclusive and Pf growth 48h inactive.
CCOC(=O)C(=O)N(C)c1c(CC)nc2c(OCCC3CCCCC3)cccn12 was read as AMA1-RON2 inh inactive.
Screening CCc1ccc2c(c1)C(=O)C[C@]1(CCC[C@H](C)C1)O2 returned AMA1-RON2 inh inactive, Sm TGR block inactive, Pf growth 96h inactive and Pf growth 48h inconclusive.
For CCN(c1nc(N)c(C(=O)N=C(N)N)nc1Cl)C(C)C the results were AMA1-RON2 inh inactive and NS1 inh inactive.
For CCN(CC)CCOc1ccc(/C(=C(/Cl)c2ccccc2)c2ccccc2)cc1 the results were AMA1-RON2 inh inactive, NS1 inh inactive, Sm TGR block inactive, Pf growth 96h 9.3µM and Pf growth 48h 9.3µM!.
Screening Cc1ccccc1NCc1ccc(O)c2ncccc12 returned AMA1-RON2 inh inactive, NS1 inh inactive, Sm TGR block inactive, Pf growth 96h inactive and Pf growth 48h inconclusive.
`O=C1CCc2cc(S(=O)(=O)NCCCC(=O)N3CCN(Cc4ccc5c(c4)OCO5)CC3)ccc2N1` gave AMA1-RON2 inh inactive, Sm TGR block inactive, Pf growth 96h 13.1µM and Pf growth 48h inactive.
CCOc1ccc(Nc2nc(NCC3CCCO3)c3ccccc3n2)cc1 (stereo not given) was read as AMA1-RON2 inh inactive, Sm TGR block inactive, Pf growth 96h inactive and Pf growth 48h 1.2µM.
For Cc1cc(S(=O)(=O)N2CCCC2)ccc1OCC(=O)NC1CCCC1 the results were AMA1-RON2 inh inactive, NS1 inh inactive, Sm TGR block inactive, Pf growth 96h inactive and Pf growth 48h inactive.
Screening Cc1oc(-c2ccc(Cl)cc2)nc1CN1CCC(C(=O)NCCCN2CCCC(C)C2)CC1 (stereo not given) returned AMA1-RON2 inh inactive, NS1 inh inactive, Sm TGR block inactive, Pf growth 96h inactive and Pf growth 48h 2.08µM.
For COC(=O)c1ccccc1OCC(=O)N1CCN(c2ccc(F)cc2)CC1 the results were AMA1-RON2 inh inactive, NS1 inh inactive, Sm TGR block inactive, Pf growth 96h inactive and Pf growth 48h inactive.
For CCC(C(=O)N1CCN(c2cc(Cl)ccc2C)CC1)n1nc(C)n2c(cc3occc32)c1=O (stereo not given) the results were Sm TGR block inactive.
Screening O=C(N/N=C/c1ccc(O)c(O)c1)c1cccc(S(=O)(=O)N2CCCCC2)c1 returned AMA1-RON2 inh inactive, Sm TGR block inactive, Pf growth 96h inactive and Pf growth 48h inactive.
Screening Cc1cc(C(=O)OCC(=O)N2c3ccccc3CC2C)c(C)o1 (stereo not given) returned AMA1-RON2 inh inactive, NS1 inh inactive, Sm TGR block 25µM, Pf growth 96h inactive and Pf growth 48h inconclusive.
Cc1ccccc1OCC(O)Cn1c(SC(C)C)nc2c1c(=O)[nH]c(=O)n2C (stereo not given) was read as AMA1-RON2 inh inactive, NS1 inh inactive, Sm TGR block inactive, Pf growth 96h 10.4µM and Pf growth 48h inconclusive.
`COc1ccc(C(=O)Nc2ccccc2N2CCN(C(=O)c3ccccc3)CC2)cc1Br` gave AMA1-RON2 inh inactive, NS1 inh inactive, Sm TGR block inactive, Pf growth 96h inconclusive and Pf growth 48h 2.1µM.
For COc1ccc(C)cc1N/C(N)=N/c1nc(C)cc(C)n1 the results were AMA1-RON2 inh inactive, Sm TGR block inactive, Pf growth 96h inconclusive and Pf growth 48h 11.7µM.
Screening COc1ccc(C2c3ccc4ccccc4c3Oc3ncn4nc(Cc5ccccc5)nc4c32)cc1OC (stereo not given) returned AMA1-RON2 inh inactive, NS1 inh inactive, Sm TGR block inactive, Pf growth 96h inactive and Pf growth 48h inconclusive.
For Cc1cc(C)nc(-n2ncc3c2CC(c2ccccc2C)CC3=O)n1 (stereo not given) the results were AMA1-RON2 inh inactive, NS1 inh inactive, Sm TGR block inactive, Pf growth 96h 5.2µM and Pf growth 48h inconclusive.
For O=C(CSc1cc(Cl)ccc1Cl)NCC1CCCO1 (stereo not given) the results were AMA1-RON2 inh inactive, NS1 inh inactive, Sm TGR block inactive, Pf growth 96h 10.4µM and Pf growth 48h inactive.
For N#Cc1c2ccc([N+](=O)[O-])cc2[n+]([O-])n1-c1ccccc1 the results were Sm TGR block inactive, Pf growth 96h 10µM and Pf growth 48h 12µM.
Screening ON=C1c2cc(OCCN3CCCCC3)ccc2-c2ccc(OCCN3CCCCC3)cc21 returned AMA1-RON2 inh inactive, NS1 inh inactive, Sm TGR block inactive, Pf growth 96h 1.5µM and Pf growth 48h 1.7µM.
For CCC(=O)N1CCN(CCN=Cc2c(O)n(C)c(=O)n(C)c2=O)CC1 the results were AMA1-RON2 inh inactive, NS1 inh inactive, Sm TGR block inconclusive, Pf growth 96h inactive and Pf growth 48h inactive.
`CC(C)Cn1c(SCC(=O)N2CCc3ccccc3C2)nc2cc(Cl)ccc2c1=O` gave AMA1-RON2 inh inactive, NS1 inh inactive, Sm TGR block inactive, Pf growth 96h 4.65µM and Pf growth 48h inconclusive.
O=C(COc1ccccc1)NC(=S)Nc1cccc2c(O)cccc12 was read as AMA1-RON2 inh inactive.
For O=C(Nc1cnn(Cc2ccccc2)c1)c1nc2ncccn2n1 the results were AMA1-RON2 inh inactive, NS1 inh inactive, Sm TGR block inactive, Pf growth 96h 2.62µM and Pf growth 48h inactive.
`CCSc1nc2sc3c(c2c(=O)n1-c1ccc(C)cc1)CCCC3` gave Sm TGR block inactive.
Screening O=C(O)/C=C/C(=O)Nc1ccc(C(=O)c2ccccc2)cc1 returned AMA1-RON2 inh inactive, NS1 inh inactive, Sm TGR block inactive, Pf growth 96h inconclusive and Pf growth 48h inactive.
Screening COc1ccc2[nH]cc(C=O)c2c1 returned AMA1-RON2 inh inactive, NS1 inh inactive, Sm TGR block inactive, Pf growth 96h inactive and Pf growth 48h inactive.
